From PubChem BioAssay AID1159580 (chemical genetic matrix, 2015)
In all, about 5,500 compounds went through this assay and about 2,000 (36%) were called active. Not shown: some 18% with an inconclusive outcome. Some of the results follow. A number with no mark means an inactive call. Rule as the data show it: active = normalized growth mostly below about 0.91 (no sharp cut-off); inconclusive = no clear call, values can overlap the other calls; inactive = mostly above about 0.92.

Experiment: chemical genetic growth profiling, strain panel (AID 1159580);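 also: tested at 20 µM; growth read once vehicle control cultures reached saturation at 30 °C; 1 = growth at the plate median or of vehicle wells; lower values mean less growth of the strain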
Details: growth OD

Question: What does the source list for `Cc1cc(O)cc(C)c1Cl`?
Answer: normalized growth (S. cerevisiae deletion strains, locus YKL009W, strain mrt4, active compounds read low): 0.931; normalized growth (S. cerevisiae deletion strains, locus YKL068W, active compounds read low): 1; normalized growth (S. cerevisiae deletion strains, locus YKL085W, strain MDH1 (second series), active compounds read low): 0.971; normalized growth (S. cerevisiae deletion strains, locus YKL085W, strain MDH1, active compounds read low): 0.971; normalized growth (S. cerevisiae deletion strains, locus YKL160W, strain elf1, active compounds read low): 0.915; normalized growth (S. cerevisiae deletion strains, locus YKL190W, strain CNB1, active compounds read low): 1; normalized growth (S. cerevisiae deletion strains, locus YKR001C, strain vps1, active compounds read low): 0.846 (active); normalized growth (S. cerevisiae deletion strains, locus YKR026C, strain gcn3, active compounds read low): 0.952; normalized growth (S. cerevisiae deletion strains, locus YKR091W, strain srl3, active compounds read low): 0.958; normalized growth (S. cerevisiae deletion strains, locus YLL001W, strain dnm1, active compounds read low): 0.875 (active); normalized growth (S. cerevisiae deletion strains, locus YLL026W, active compounds read low): 0.915 (active); normalized growth (S. cerevisiae deletion strains, locus YLL041C, strain sdh2, active compounds read low): 0.957; normalized growth (S. cerevisiae deletion strains, locus YLR027C, strain aat2, active compounds read low): 0.941; normalized growth (S. cerevisiae deletion strains, locus YLR039C, strain RIC1, active compounds read low): 0.765; normalized growth (S. cerevisiae deletion strains, locus YLR058C, strain SHM2, active compounds read low): 1; normalized growth (S. cerevisiae deletion strains, locus YLR102C, strain apc9, active compounds read low): 1; normalized growth (S. cerevisiae deletion strains, locus YLR113W, strain HOG1, active compounds read low): 0.944; normalized growth (S. cerevisiae deletion strains, locus YLR221C, strain rsa3, active compounds read low): 0.856 (active); normalized growth (S. cerevisiae deletion strains, locus YLR258W, strain gsy2, active compounds read low): 0.924; normalized growth (S. cerevisiae deletion strains, locus YLR262C, strain YPT6 (second series), active compounds read low): 0.403 (active); normalized growth (S. cerevisiae deletion strains, locus YLR262C, strain YPT6, active compounds read low): 0.736; normalized growth (S. cerevisiae deletion strains, locus YLR268W, strain sec22, active compounds read low): 1.01; normalized growth (S. cerevisiae deletion strains, locus YLR320W, strain mms22, active compounds read low): 0.815 (active); normalized growth (S. cerevisiae deletion strains, locus YLR330W, strain CHS5, active compounds read low): 0.994; normalized growth (S. cerevisiae deletion strains, locus YLR342W, strain FKS1 (second series), active compounds read low): 0.982; normalized growth (S. cerevisiae deletion strains, locus YLR342W, strain FKS1, active compounds read low): 0.935; normalized growth (S. cerevisiae deletion strains, locus YLR357W, strain rsc2, active compounds read low): 1.1; normalized growth (S. cerevisiae deletion strains, locus YLR370C, strain arc18, active compounds read low): 0.902 (active); normalized growth (S. cerevisiae deletion strains, locus YLR371W, strain rom2, active compounds read low): 0.997; normalized growth (S. cerevisiae deletion strains, locus YLR384C, strain iki3, active compounds read low): 0.992; normalized growth (S. cerevisiae deletion strains, locus YLR418C, strain cdc73, active compounds read low): 1; normalized growth (S. cerevisiae deletion strains, locus YML016C, strain PPZ1, active compounds read low): 0.992; normalized growth (S. cerevisiae deletion strains, locus YML032C, strain rad52, active compounds read low): 0.957; normalized growth (S. cerevisiae deletion strains, locus YML120C, strain ndi1, active compounds read low): 0.917; normalized growth (S. cerevisiae deletion strains, locus YML124C, strain tub3, active compounds read low): 0.996; normalized growth (S. cerevisiae deletion strains, locus YMR058W, strain fet3, active compounds read low): 0.871 (active); normalized growth (S. cerevisiae deletion strains, locus YMR078C, strain ctf18, active compounds read low): 0.994; normalized growth (S. cerevisiae deletion strains, locus YMR125W, strain sto1, active compounds read low): 1.04; normalized growth (S. cerevisiae deletion strains, locus YMR129W, active compounds read low): 0.966; normalized growth (S. cerevisiae deletion strains, locus YMR205C, strain PFK2, active compounds read low): 0.898; normalized growth (S. cerevisiae deletion strains, locus YMR223W, strain ubp8, active compounds read low): 1.02; normalized growth (S. cerevisiae deletion strains, locus YMR231W, strain pep5, active compounds read low): 0.754 (active); normalized growth (S. cerevisiae deletion strains, locus YMR307W, strain GAS1, active compounds read low): 0.904; normalized growth (S. cerevisiae deletion strains, locus YNL067W, strain RPL9B, active compounds read low): 0.972; normalized growth (S. cerevisiae deletion strains, locus YNL071W, strain lat1, active compounds read low): 0.821 (active); normalized growth (S. cerevisiae deletion strains, locus YNL153C, strain GIM3, active compounds read low): 1.02; normalized growth (S. cerevisiae deletion strains, locus YNL183C, strain NPR1, active compounds read low): 0.88; normalized growth (S. cerevisiae deletion strains, locus YNL209W, strain ssb2, active compounds read low): 0.929; normalized growth (S. cerevisiae deletion strains, locus YNL233W, strain BNI4, active compounds read low): 0.992; normalized growth (S. cerevisiae deletion strains, locus YNL248C, strain rpa49, active compounds read low): 0.835 (active); normalized growth (S. cerevisiae deletion strains, locus YNL250W, strain rad50, active compounds read low): 0.992; normalized growth (S. cerevisiae deletion strains, locus YNL271C, strain bni1, active compounds read low): 1; normalized growth (S. cerevisiae deletion strains, locus YNL298W, strain CLA4, active compounds read low): 0.913; normalized growth (S. cerevisiae deletion strains, locus YNL307C, strain MCK1, active compounds read low): 0.995; normalized growth (S. cerevisiae deletion strains, locus YNL322C, strain KRE1 (second series), active compounds read low): 0.961; normalized growth (S. cerevisiae deletion strains, locus YNR049C, strain mso1, active compounds read low): 0.97; normalized growth (S. cerevisiae deletion strains, locus YNR052C, strain pop2, active compounds read low): 1.01; normalized growth (S. cerevisiae deletion strains, locus YOL006C, strain TOP1, active compounds read low): 0.979; normalized growth (S. cerevisiae deletion strains, locus YOL012C, strain htz1): 1.64; normalized growth (S. cerevisiae deletion strains, locus YOL147C, strain pex11, active compounds read low): 0.997; normalized growth (S. cerevisiae deletion strains, locus YOR001W, strain rrp6, active compounds read low): 0.892; normalized growth (S. cerevisiae deletion strains, locus YOR061W, strain CKA2, active compounds read low): 0.993; normalized growth (S. cerevisiae deletion strains, locus YOR069W, strain VPS5, active compounds read low): 1; normalized growth (S. cerevisiae deletion strains, locus YOR070C, strain gyp1, active compounds read low): 0.906 (active); normalized growth (S. cerevisiae deletion strains, locus YOR080W, strain dia2, active compounds read low): 1.02; normalized growth (S. cerevisiae deletion strains, locus YOR083W, strain WHI5, active compounds read low): 0.899; normalized growth (S. cerevisiae deletion strains, locus YOR106W, strain vam3, active compounds read low): 0.817 (active); normalized growth (S. cerevisiae deletion strains, locus YOR136W, strain idh2, active compounds read low): 0.998; normalized growth (S. cerevisiae deletion strains, locus YOR144C, strain elg1, active compounds read low): 1; normalized growth (S. cerevisiae deletion strains, locus YOR184W, strain ser1, active compounds read low): 0.958; normalized growth (S. cerevisiae deletion strains, locus YOR231W, strain MKK1, active compounds read low): 0.946; normalized growth (S. cerevisiae deletion strains, locus YOR265W, strain rbl2, active compounds read low): 0.945; normalized growth (S. cerevisiae deletion strains, locus YOR270C, strain vph1, active compounds read low): 0.674 (active); normalized growth (S. cerevisiae deletion strains, locus YOR290C, strain snf2, active compounds read low): 0.908; normalized growth (S. cerevisiae deletion strains, locus YOR316C, strain cot1, active compounds read low): 0.993; normalized growth (S. cerevisiae deletion strains, locus YPL051W, strain arl3, active compounds read low): 0.715 (active); normalized growth (S. cerevisiae deletion strains, locus YPL055C, strain LGE1, active compounds read low): 0.947; normalized growth (S. cerevisiae deletion strains, locus YPL078C, strain atp4, active compounds read low): 0.838 (active); normalized growth (S. cerevisiae deletion strains, locus YPL106C, strain sse1, active compounds read low): 1.1; normalized growth (S. cerevisiae deletion strains, locus YPL240C, strain hsp82, active compounds read low): 0.951; normalized growth (S. cerevisiae deletion strains, locus YPL241C, strain CIN2, active compounds read low): 0.999; normalized growth (S. cerevisiae deletion strains, locus YPL256C, strain CLN2, active compounds read low): 0.92; normalized growth (S. cerevisiae deletion strains, locus YPR119W, strain clb2, active compounds read low): 0.997; normalized growth (S. cerevisiae deletion strains, locus YPR141C, strain kar3, active compounds read low): 0.999; normalized growth (S. cerevisiae deletion strains, locus YPR163C, strain tif3, active compounds read low): 1.01; normalized growth (S. cerevisiae deletion strains, locus YPR167C, strain met16, active compounds read low): 0.99; normalized growth (S. cerevisiae deletion strains, strain wtn01, active compounds read low): 0.96; normalized growth (S. cerevisiae strains, strain wild type, active compounds read low): 0.998
